In the library only some 13% were active in any assay of this set; here they are far more common.
Marburg entry inh: qHTS for inhibitors of binding or entry into cells for Marburg Virus; Marburg virus pseudotyped entry inhibition, cell reporter; Potency, µM (highest dose often 37.8 µM), hits mostly inhibitors; 300,000 tested, 1.8% active; AID 540276, 2011; calls by dose curve; tested in HEK293 cells
LASV entry inh: qHTS for Inhibitors of binding or entry into cells for Lassa Virus. Lassa virus pseudotype entry inhibition, cell reporter. Potency, µM (series often up to 37.9 µM), most hits filed as inhibitors. 300,000 tested, 1.2% active. AID 540256, 2011; calls by dose curve; tested in HEK293 cells; note: nearly all actives have a fitted effect of over 50% in size
HCV inhibitor: qHTS Assay for Inhibitors of Hepatitis C Virus (HCV). 340,000 tested, 3.4% active. Huh7.5.1 HCVcc-Cre infection, luciferase reporter, 44 h. Potency, µM (series often up to 41.8 µM), most hits filed as inhibitors; active = well fitted inhibition curve with a large enough effect; inconclusive = small, poorly fitted or top-dose-only effect, or another doubt; inactive = no such curve, though single readings can be large or run the other way
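After 44 h co-culture of compound, cells and HCVcc-Cre (~0.5 moi), substrate is added for 15 min at room temperature and luciferase measured over 15 sec. Cells were seeded at 1,000/well and pre-cultured 4 h.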
Shiga inhibitor: A qHTS for Small Molecule Inhibitors of Shiga Toxin; Vero cells, Shiga toxin protein synthesis inhibition reporter; 290,000 tested, 9.2% active; inhibition, % at 38.7 µM; in the data active = inhibition mostly above about 28%, no sharp cut-off; inactive = mostly below about 43%
FMDV inh: High Throughput Screening for Foot and Mouth Disease Virus Antivirals; Potency, µM (titrated, usually from 57.9 µM), hits mostly inhibitors; FMDV antiviral cell-based qHTS; 410,000 tested, 1.2% active; calls by dose curve; tested in HEK293T cells; note: read-out not given here; nearly all actives have a fitted effect of over 45% in size
Cycloheximide cs: Cycloheximide Counterscreen for Small Molecule Inhibitors of Shiga Toxin; cell reporter, cycloheximide protein synthesis inhibition counterscreen; max response, %; 300,000 tested, 12% active; in the data active = max response mostly above about 13%, no sharp cut-off; inactive = mostly below about 14%; note: read at 38.3 µM for the half of the compounds with a filed dose
Hits are given with their value; - = inactive; ? = inconclusive; . = no result given.

SMILES | Marburg entry inh | LASV entry inh | HCV inhibitor | Shiga inhibitor | FMDV inh | Cycloheximide cs
CC(C)C1CC2=C(C(=O)OC(C)(C)O2)C(c2ccc(Cl)cc2)O1 (stereo unspecified) | . | . | . | . | - | .
O=S(=O)(/N=C(\Nc1ccc(F)cc1)C(F)(F)F)c1ccccc1 | - | - | - | - | . | -
Cc1ccc(NC(=O)N2CCc3ccccc3C2)c(C)c1 | ? | - | - | 65 | - | 42
CCc1ccc(Nc2sc(C(=O)c3ccc(F)cc3)c(N)c2S(=O)(=O)c2ccccc2)cc1 | ? | ? | . | . | - | .
O=C(NCc1ccco1)c1ccc([N+](=O)[O-])o1 | - | - | - | - | - | 12
O=c1oc2ccccc2c(Nc2cc3ccccc3cc2O)c1[N+](=O)[O-] | ? | ? | - | 111 | - | 53
COc1ccc(C(=O)c2sc(Nc3cccc(OC)c3)c(C(=O)Nc3cccc(C)c3C)c2N)cc1 | 20.6µM | ? | - | - | - | -
CCOC(=O)c1cnc2ccc(OCC)cc2c1NCc1ccccc1 | ? | ? | 10µM | 42 | ? | 19
O=C(Nc1cccnc1)c1ccc([N+](=O)[O-])o1 | . | . | ? | 71 | - | 38
O=C(NCc1cccnc1)c1ccc([N+](=O)[O-])o1 | . | . | ? | - | - | 31
Cc1ccc(S(=O)(=O)N2CCC(NC(=O)c3cccc(F)c3)CC2)cc1 | - | - | - | - | - | -
O=C(N/N=C\c1ccc(F)cc1)c1ccc(Cn2cc(Br)c([N+](=O)[O-])n2)o1 | ? | - | - | - | - | -
CCOc1ccc2c(c1)C(c1ccccc1)=NNC(c1ccccc1)=N2 | - | - | - | 57.4 | - | 45.4
O=C1[C@H]2[C@H]3[C@H](O)[C@H](O)C/C(=N/OC[C@@H](O)COCc4ccco4)[C@H]3CC[C@@H]2C(=O)N1C1CCCCC1 | - | . | . | . | . | .
C/C(=N\NC(=O)c1ccc(Cl)cc1)c1ccc(Br)s1 | - | ? | - | 89.6 | - | 29.0
Cc1cc(OCC(=O)NCc2cccnc2)c2c3c(c(=O)oc2c1)CCCC3 | . | . | 10µM | - | - | -
Cc1ccc2c(c1)C(c1ccncc1)=NNC(c1ccc(F)cc1)=N2 | - | - | - | - | - | -
CCOC(=O)c1cnc2ccccc2c1NCCc1ccc(OC)c(OC)c1 | ? | - | ? | - | ? | -
CCOC(=O)c1cnc2ccc(OCC)cc2c1NCc1cccnc1 | ? | - | ? | 42 | - | 27
C(=N\N1CCN(Cc2cccc3ccccc23)CC1)/c1ccco1 | - | - | - | - | ? | -
O=C(CSc1cccc[n+]1[O-])c1cc2ccccc2o1 | - | ? | - | 140 | - | 131
COC(=O)N/N=C(\C)c1ccco1 | - | - | - | - | - | -
COc1cccc(Nc2sc(C(=O)c3ccc(F)cc3)c(N)c2C(=O)NCc2ccc(Cl)cc2)c1 | . | - | . | . | - | .
COc1ccc(NC(=O)c2c(Nc3ccccc3)sc(C(=O)c3ccc(F)cc3)c2N)cc1 | 6.31µM | 12.6µM | 6.31µM | - | ? | -
C/C(=N\NC(=O)c1cc(Cl)ccc1O)c1ccc(Br)s1 | ? | - | - | - | - | -
SMILES | Marburg entry inh | LASV entry inh | HCV inhibitor | Shiga inhibitor | FMDV inh | Cycloheximide cs
COc1ccc(S(=O)(=O)N2CCCC2)cc1C(=O)N1CCOCC1 | ? | - | - | - | - | -
COc1ccc(Nc2sc(C(=O)c3ccc(Cl)cc3)c(N)c2C(=O)Nc2ccccc2OC)cc1 | ? | - | ? | - | - | -
COc1ccc(Cc2nc3ccc(C(=O)NCCc4ccccc4)cc3o2)cc1 | . | - | . | . | - | .
CCOC(=O)c1c[nH]c2c(Cl)c(Cl)ccc2c1=O | - | ? | - | - | - | -
CCOc1ccc(NC(=O)c2c(Nc3ccccc3C)sc(C(=O)c3ccc(Cl)cc3)c2N)cc1 | . | - | . | . | ? | .
CCOC(=O)C(C)Oc1cc(C)cc2oc(=O)c3c(c12)CCCC3 (stereo unspecified) | ? | ? | 10µM | - | ? | -
C/C(=N\NC(=O)c1ccco1)c1ccc(C(=O)O)s1 | . | . | - | 79.8 | - | 50.4
CCC(=O)Nc1nnc(SCC(=O)c2ccc3c(c2)Cc2ccccc2-3)s1 | ? | 6.5µM | - | - | . | -
O=C1SC(c2ccccc2)=N/C1=C/c1ccco1 | ? | - | - | - | - | -
